From PubChem BioAssay
TDP1 cell CPT – DT40-hTDP1 cell growth loss with CPT; AID 686979; actives 12% (n = 420,000); Potency, µM (top dose mostly 46.2 µM), for the others: at the top dose activity change, negative = growth inhibition, usual class: inhibitors; chicken DT40 Tdp1-/-;hTDP1 cells + 20 nM CPT, ATP luminescence, 48 h; note: nearly all actives have a fitted effect of over 55% in size
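Chicken DT40 Tdp1-/- cells complemented with human TDP1, 400 cells/well, exposed to compounds plus 20 nM camptothecin for at least 48 h at 37 C; viability read as ATP content by CellTiter-Glo luminescence.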
ALOX12 inh – ALOX12 (human) lipoxygenase inhibition; purified 12hLO, xylenol orange hydroperoxide absorbance; Potency, µM (titrated, usually from 108 µM), without a hit: at the highest dose activity change, negative = inhibition, most hits filed as inhibitors; actives 1.1% (n = 580,000); AID 1671190
Target sequence (P18054 whole entry, looked up): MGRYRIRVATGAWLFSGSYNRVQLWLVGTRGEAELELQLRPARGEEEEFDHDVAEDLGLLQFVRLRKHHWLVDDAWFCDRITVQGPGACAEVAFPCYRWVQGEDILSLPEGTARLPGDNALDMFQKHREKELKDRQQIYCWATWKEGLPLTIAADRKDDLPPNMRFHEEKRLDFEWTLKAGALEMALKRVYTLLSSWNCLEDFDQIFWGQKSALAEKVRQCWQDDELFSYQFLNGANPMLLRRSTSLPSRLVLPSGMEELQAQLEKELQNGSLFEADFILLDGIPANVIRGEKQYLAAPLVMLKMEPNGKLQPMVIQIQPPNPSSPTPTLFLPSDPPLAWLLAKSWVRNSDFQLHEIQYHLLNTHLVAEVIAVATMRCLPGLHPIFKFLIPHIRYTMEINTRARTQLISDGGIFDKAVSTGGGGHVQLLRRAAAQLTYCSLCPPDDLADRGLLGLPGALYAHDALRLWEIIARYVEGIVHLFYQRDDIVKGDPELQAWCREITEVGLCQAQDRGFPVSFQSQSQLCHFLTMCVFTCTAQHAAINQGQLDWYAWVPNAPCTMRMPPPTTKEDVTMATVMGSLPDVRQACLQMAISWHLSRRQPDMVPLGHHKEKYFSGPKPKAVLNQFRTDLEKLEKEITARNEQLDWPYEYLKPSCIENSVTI
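Purified human 12hLO at 150 nM in 25 mM Hepes, 0.01% Triton X-100, pH 7.0, preincubated 15 min at room temperature with compound. Reaction started with 40 uM arachidonic acid, 30 min at room temperature. Hydroperoxide measured by Fe-xylenol orange, 573/405 nm absorbance ratio.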
Gal4-VP16 FLuc – counter-screen for ROR gamma inhibitors: Gal4-VP16 reporter | Drosophila S2 Gal4-VP16 UAS-luciferase, luminescence, 20 h | Potency, µM (series often up to 53.6 µM), inactives show at the highest dose activity, negative = inhibition, actives largely listed as inhibitors | actives 3.5% (n = 310,000) | AID 2546;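 note: Gal4-VP16 expression switched on by copper sulfate through the metallothionein promoter; nearly all actives have a fitted effect of over 50% in size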
DT40 TDP1 no CPT – qHTS for Inhibitors of human tyrosyl-DNA phosphodiesterase 1 (TDP1): qHTS in cells in absence of CPT | actives 15% (n = 420,000) | Potency, µM (highest dose often 46.2 µM), without a hit: at the top dose activity change, negative = growth inhibition, hits mostly inhibitors | AID 686978, 2013 | DT40 Tdp1-/- hTDP1 cells, no CPT, ATP luminescence, 48 h; note: nearly all actives have a fitted effect of over 55% in size
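Seeded 400 DT40-hTDP1 cells/well (vehicle DMSO, no 20 nM CPT); pinned compounds; ≥48 hr at 37 °C; CellTiter-Glo luminescence as viability measure.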
ELG1 repair inh – blocks ELG1-dependent DNA repair in HEK293T cells | HEK293T ELG1-luciferase reporter, luminescence, 16 h; DNA damage induced by 5-fluorouridine | Potency, µM (titrated, usually from 46.1 µM), for inactives: at the top dose activity change, negative = inhibition, actives largely listed as inhibitors | actives 2.3% (n = 330,000); note: nearly all actives have a fitted effect of over 55% in size
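DMSO vehicle served as the neutral condition. Each well held 2,000 cells given 5-fluorouridine plus compound; after 16 hr at 37 °C/5% CO2, ONE-Glo was added and luciferase measured 30 min later.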
RORg inh – blocks mouse ROR gamma transcriptional activity | AID 2551 | actives 5.4% (n = 310,000) | Potency, µM (highest dose often 53.6 µM), for the others: top-dose activity change, negative = inhibition, hits mostly inhibitors | P51450 | Drosophila S2 Gal4-RORgamma UAS-luciferase reporter, 20 h; note: nearly all actives have a fitted effect of over 60% in size
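Read-out: Photinus luciferase luminescence; inhibitors lower reporter signal. Insect Schneider cells with Gal4-ROR gamma fusion under metallothionein promoter, UAS reporter; 700 uM final copper sulfate induction, 20 hr, ambient temperature.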
Starred values were filed as active, the others as inactive; ? = inconclusive; nt = not tested or not shown; [ ] = dose if it differs, or a comment. A selection: hits, their analogues and other compounds. The true share with any hit is near 15%. Calls come from the whole dose curve; as a rule, active = well fitted curve in the direction sought with a large enough effect; inconclusive = small, poorly fitted or top-dose-only effect, or another doubt; inactive = no such curve, though single readings can be large; an effect the other way counts as inactive or inconclusive. % is set by controls: 0 for no effect and ±100 for the full control effect; potency is the fitted concentration of half-maximal effect.

SMILES	TDP1 cell CPT	ALOX12 inh	Gal4-VP16 FLuc	DT40 TDP1 no CPT	ELG1 repair inh	RORg inh
COCc1cc(C)nc(SCC[N+](C)(C)CC(=O)Nc2cccc(C(F)(F)F)c2)c1C#N	21µM*	13%	13%	?	13%	28%
CCOc1ccc(N(CC(=O)Nc2ccccc2OCC)S(=O)(=O)c2c(C)noc2C)cc1	5.2µM*	1%	-6%	3.3µM*	7%	-11%
COc1ccc(CC(=O)N(Cc2cccs2)C2CCS(=O)(=O)C2)cc1 (stereo not given)	nt	-19%	nt	nt	nt	nt
COc1cc(NC(=O)c2c3c(nc4ccccc24)CCC3)cc(OC)c1	-29%	-5%	-5%	-8%	11%	5%
COC(=O)C1=NN(C(=O)c2ccc(Cl)cc2)C(O)(c2ccccc2)C1 (stereo not given)	-32%	6%	?	-8%	1%	?
COc1cc(-c2c(OC)cccc2OC)cc2c1OCCN(C(=O)CCn1nc(C)cc1C)C2	-5%[9.04 µM]	1%	nt	-17%	nt	nt
CCc1[nH]nc(C(=O)N2CCC3(CC2)C(=O)NCCN3C)c1C	nt	16%	nt	nt	nt	nt
CC(C)(C)C(=O)NNC(=O)c1cc(C(C)(C)C)nn1Cc1ccccc1	-14%	80%	-8%	-23%	?	21%
N#Cc1ccccc1Sc1ccccc1C(=O)Oc1ccc(Cl)cc1Cc1ccccc1	nt	4%	nt	nt	nt	nt
Cc1noc(C)c1[S+](=O)([O-])N1CCC2(CC1)OCCN(Cc1ccccc1)C2=O	nt	17%[176 µM]	nt	nt	nt	nt
O=C(N/N=C\c1cn[nH]c1-c1ccccc1)c1cccs1	-1%	10%	4%	-24%	4%	-40%
CCn1nc(C(=O)Nc2cc(C(F)(F)F)ccc2N2CCOCC2)c2ccccc2c1=O	nt	2%	nt	nt	nt	nt
COc1ccc(Cl)cc1NC(=O)CN1c2ccccc2CC1C (stereo not given)	?	-2%	?	?	?	?
COc1cc(OC)c2c(-c3cccc(-c4ccc(NC(C)=O)cc4)c3)cc(=O)oc2c1	4.1µM*	-4%	-16%	5.8µM*	?	-18%
Cc1ccc(CCNC(=O)CCc2nc(CS(=O)(=O)c3ccccc3)no2)cc1	nt	3%	nt	nt	nt	nt
O=c1[nH]c(CSc2nc3ccccc3o2)nc2cc(Cl)ccc12	nt	8.9µM*	nt	nt	nt	nt
O=[N+]([O-])c1ccc(N2CCN(C(=S)NCc3ccc(Cl)cc3)CC2)cc1	5.8µM*	-20%	?	3.7µM*	15µM*	-25%
CSc1cc(C)c(OCC(=O)Nc2c(C)nn(C)c2C)c(C)c1	15µM*	-23%	-7%	?	3%	-5%
Cc1nn(CCC(=O)NNC(=S)Nc2ccc(F)cc2)c(C)c1[N+](=O)[O-]	-34%	-2%	-5%	-5%	8%	44%
COc1ccc2oc(-c3ccccc3)c(C(=O)N3CCOCC3)c2c1	16µM*	0%	1%	13µM*	-29%	14%
COc1cccc(N2CCN(C(=O)c3ccc(Cn4c(=O)[nH]c5cc(OC)c(OC)cc5c4=O)cc3)CC2)c1	9.2µM*	-7%	nt	4.1µM*	nt	nt
C[C@@H]1[C@H]2[C@@H](O[C@@H]3O[C@H](CO)[C@@H](O)[C@H](O)[C@H]3O)OC=C(C(=O)O)[C@H]2C[C@@H]1O	7.3µM*	8%	nt	7.3µM*	0%	nt
O=C1CCCCN1CC(=O)N1CCCC(Nc2ccc(F)c(F)c2)C1 (stereo not given)	21µM*	0%	5%	?	19%	13%
